# Screen size: about 96,000 compounds; about 20,000 (21%) were called active.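 How the source made its calls: active means CYP2C19 inhibition above a set limit at 5 µM in the primary screen (cut at about 50% in these data); inactive means the rest.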 These entries were drawn from the full list.
# Biological target: Cytochrome P450 2C19 (Homo sapiens) (UniProt P33261)
# Experiment: blockers of cytochrome P450 2C19 activity – biochemical, luminescence, ADME assay, primary screen (AID 778);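 further: plate controls were negative control wells for no effect and 2.5 mM tranylcypromine positive control for full effect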
# Details: CYP2C19 Supersomes, luciferin-H EGE luminescence, 30 min; at 5 µM; active compounds read high
# Sequence of Cytochrome P450 2C19 (Homo sapiens) (P33261 whole entry, looked up): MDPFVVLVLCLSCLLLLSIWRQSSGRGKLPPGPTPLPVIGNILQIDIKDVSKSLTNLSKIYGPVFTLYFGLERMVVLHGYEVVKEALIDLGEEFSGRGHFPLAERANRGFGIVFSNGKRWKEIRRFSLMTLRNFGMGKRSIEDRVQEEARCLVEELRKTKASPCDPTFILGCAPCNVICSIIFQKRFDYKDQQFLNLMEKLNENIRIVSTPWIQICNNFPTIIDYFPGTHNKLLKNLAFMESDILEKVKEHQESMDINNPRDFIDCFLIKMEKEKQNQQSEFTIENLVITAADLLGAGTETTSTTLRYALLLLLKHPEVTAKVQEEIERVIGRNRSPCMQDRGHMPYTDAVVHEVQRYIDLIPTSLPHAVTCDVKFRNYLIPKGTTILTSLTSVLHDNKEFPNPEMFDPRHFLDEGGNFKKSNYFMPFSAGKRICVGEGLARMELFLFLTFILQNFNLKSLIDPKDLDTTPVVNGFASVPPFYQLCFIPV
row,SMILES,inhibition
1,CCN1C(=O)/C(=C\N2CCN(c3ccccc3)CC2)SC1=S,17.4% (inactive)
2,Cc1cc(=O)[nH]c(SCc2cccc(F)c2)n1,7% (inactive)
3,CC(C)(C)c1ccc(C(=O)CSc2ncn[nH]2)cc1,23% (inactive)
4,O/N=C(\c1ccc2c(c1)OCCO2)C1CCCCC1,49.8% (inactive)
5,CCCCN(CC)CCCNC(=O)CS(=O)(=O)Cc1nc(-c2cccc(OC)c2)oc1C,-1.1% (inactive)
6,Cc1cccc(N2CCN(C(c3ccccc3)c3nnnn3CC3CCCO3)CC2)c1C (stereo unspecified),12.7% (inactive)
7,CCOC(=O)CSc1nnc(NC(=O)c2cccc(S(=O)(=O)N3CCCCC3)c2)s1,7.4% (inactive)
8,CCCCCC(=O)Nc1ccc2oc(-c3ccncc3)nc2c1,77.7% (active)
9,COc1ccc(NC(=O)c2cccc(NC(=O)c3ccco3)c2)c(OC)c1,15.1% (inactive)
10,C=CCn1c(SCn2nnc3ccccc3c2=O)nnc1-c1ccc(Cl)cc1,87.2% (active)
11,O=C(NC1CCc2ccccc21)C12CN(Cc3ccccc3)CC1C(c1cccc([N+](=O)[O-])c1)=NO2 (stereo unspecified),14.2% (inactive)
12,Cc1cn(COC/C=C/c2ccccc2)c(=O)[nH]c1=O,24.1% (inactive)
13,CCCCn1c(CCCNC(=O)CC)nc2ccccc21,-20% (inactive)
14,NC(=O)C1(N2CCCCC2)CCN(C(=S)Nc2ccc(Cl)cc2)CC1,70.7% (active)
15,O=C(N/N=C\c1ccc(-c2ccc(Cl)c(Cl)c2)o1)C(=O)N1CCCC1,16.3% (inactive)
16,Cc1ccc(C2C(C#N)C(C#N)N3CCCN23)cc1 (stereo unspecified),-7.9% (inactive)
17,CCOC(=O)N1CCN(C(=O)CSc2ccc(Cl)cc2)CC1,71.6% (active)
18,O=C(OCc1nnc(-c2ccccc2)o1)c1ccc2c(c1)C(=O)N(CCc1ccccc1)C2=O,0.5% (inactive)
19,Cc1cc(-c2ccccc2)n2nc(C)c(-c3ccccc3)c2n1,30.7% (inactive)
20,O=c1cc(N2CCN(Cc3ccccc3)CC2)c(-c2ccccc2)n[nH]1,19% (inactive)
21,Cc1ccc(S(=O)(=O)c2ccc(Oc3ccccc3)cc2)cc1,-11.2% (inactive)
22,CCCCOC(=O)Nc1sc2nc(C)cc(C)c2c1-n1cccc1,9.4% (inactive)
23,COc1ccc(NC(=O)CN(C)S(=O)(=O)c2ccccc2)cc1OC,25.7% (inactive)
24,Cc1cc(C)c(S(=O)(=O)c2ccccc2)c(OC(=O)c2c(F)cccc2Cl)n1,12.4% (inactive)

row,SMILES,inhibition
1,O=C(Nc1nn(Cc2ccccc2F)cc1Br)c1cccs1,57.4% (active)
2,Cc1c(C(=O)CN2CCOCC2)[nH]c2ccccc12,56% (active)
3,Cc1cnc(NC(=O)C2CCCC2)s1,17.5% (inactive)
4,CCNC(=S)N1CCN(C(=O)c2ccco2)CC1,5.5% (inactive)
5,Nc1ccc(-c2sc(N)nc2-c2ccccc2)cc1,61.8% (active)
6,CCCC(C(=O)n1nc(C)cc1C)C(NS(=O)(=O)c1ccc(C)cc1)c1ccccc1 (stereo unspecified),43.5% (inactive)
7,CC(=NCc1ccco1)C1=C(O)c2ccccc2C1=O,81.8% (active)
8,Cc1nc2ccc(S(=O)(=O)NC(C(=O)N3CCCCCC3)C(C)C)cc2s1 (stereo unspecified),21.2% (inactive)
9,COc1ccc(-c2c3c(=O)n(C)c(=O)n(C)c3cn2NC(C)=O)cc1,-2.1% (inactive)
10,COC(=O)CN1C(=O)C(O)=C(C(C)=O)C1c1ccc([N+](=O)[O-])cc1 (stereo unspecified),-14.6% (inactive)
11,Cc1ccc(C(=O)NNC(=O)c2cc3cc4ccccc4nc3s2)cc1,-3.1% (inactive)
12,O=C(Nc1cccc(-c2nnc(-c3ccccc3)o2)c1)C1CCCO1 (stereo unspecified),71.9% (active)
13,Cc1ccc(/C=N/NC(=O)c2sccc2OCc2ccc(F)cc2)cc1,-8.9% (inactive)
14,CS(=O)(=O)N1CCN(C(=O)Cc2ccccc2)CC1,16.8% (inactive)
15,O=C(O)CN1C(=O)CC(Cc2ccccc2)C1=O (stereo unspecified),-1% (inactive)
16,CCOC(=O)C1(Cc2ccc(O)cc2)NC(c2ccccc2F)C2C(=O)N(C)C(=O)C21 (stereo unspecified),-4.2% (inactive)
17,COc1ccc(C2SCCN2S(=O)(=O)c2ccccc2)cc1OC (stereo unspecified),48.2% (inactive)
18,Cc1ccccc1C(=O)N1CCC(C(=O)Nc2ccc(S(=O)(=O)N(C)C(C)C)cc2)CC1,25.1% (inactive)
19,O=C(NCc1ccc2c(c1)OCO2)C12CC3CC(CC(C3)C1)C2,26.4% (inactive)
20,Cc1ccc2nc(-c3ccc(SCC(=O)Nc4cc(C)on4)nc3)[nH]c2c1,-9.6% (inactive)
21,O=C(N/N=C/c1ccsc1)c1cc(O)cc(O)c1,7% (inactive)
22,Cc1cc(C)n(C(=O)c2ccc(S(=O)(=O)N3CCCC3)cc2)n1,68.7% (active)
23,CN(C)c1ccnc(Oc2ccc(F)cc2)c1C#N,32.1% (inactive)
24,CCc1ccccc1NC(=O)CN(C)S(=O)(=O)c1ccc2c(c1)c(=O)n(C)c(=O)n2C,7.1% (inactive)

row,SMILES,inhibition
1,COc1cc(/C=N/O)cc(Br)c1OCc1cccc(Cl)c1,4.4% (inactive)
2,CC12C(=O)N(n3cnnc3)C(=O)C1C1C=CC2C1 (stereo unspecified),-13.7% (inactive)
3,CCSc1nnc(NC(=O)c2ccc(C)cc2)s1,25.5% (inactive)
4,COc1ccc(-n2nnnc2SCc2nc(N)nc(N3CCOCC3)n2)cc1,22.5% (inactive)
5,COc1ccccc1N1CC(C(=O)Nc2ccc(S(=O)(=O)N3CCOCC3)cc2)CC1=O (stereo unspecified),-1.1% (inactive)
6,S=C1NC(c2ccccc2)=NCN1c1ccc(Br)cc1,52.3% (active)
7,C=CCSc1nc2c(c(=O)[nH]1)C(C(C)C)C(C#N)=C(N)O2 (stereo unspecified),-15.8% (inactive)
8,O=c1c2c(nc3n1CCCCC3)sc1c(O)cccc12,72.2% (active)
9,O=C(Nc1cccc2c1CCCC2)C1CCN(C(=O)NC2CCCCC2)CC1,2.3% (inactive)
10,CCCOc1ccc(Cn2c(O)cc(=O)[nH]c2=O)cc1,-7.8% (inactive)
11,Cc1nc(SCC(=O)c2ccccc2)c([N+](=O)[O-])[nH]1,23.7% (inactive)
12,CCOC(=O)C1=C(CC)Nc2ccccc2N=C1NC(=O)c1cccc(S(=O)(=O)N2CCCC2)c1,54.2% (active)
13,CCOC(=O)N1CCC(NC(=O)CN2C(=O)COc3ccc(C(C)(C)C)cc32)CC1,10.8% (inactive)
14,CC1(C)Oc2ccc3ccc(=O)oc3c2/C(=C/NCCO)C1=O,-7.3% (inactive)
15,C=CCn1c(SCc2csc(C)n2)nc2scc(-c3ccc(C)o3)c2c1=O,16.7% (inactive)
16,COc1ccccc1CNC(=O)c1ccc(SC)cc1OC,78.9% (active)
17,COc1cccc(-c2nc3cc(C)ccc3o2)c1,42.7% (inactive)
18,CC(C)C1N=C2c3ccccc3N=C(SCC(=O)c3ccc(O)c(O)c3)N2C1=O (stereo unspecified),16.6% (inactive)
19,CCOC(=O)c1ccc(N2C(=O)CC(Sc3nc(O)c(CC)c(=O)[nH]3)C2=O)cc1 (stereo unspecified),-1% (inactive)
20,CCOc1ccc(NC(=O)CN(C)CC(=O)Nc2cccc(Cl)c2C)cc1OCC,21.6% (inactive)
21,CCc1nc2oc3ccccc3c(=O)c2c(=O)n1Cc1ccc(OC)cc1,-0.6% (inactive)
22,CCOC(=O)c1cc2sccc2n1Cc1ccc(C#N)cc1,96.9% (active)
23,CCCC(NC(=O)c1ccccc1)c1nc2ccccc2n1Cc1ccc(C(=O)OC)o1 (stereo unspecified),2.7% (inactive)
24,COC(=O)c1ccc(Cc2ccccc2)o1,-1.3% (inactive)

row,SMILES,inhibition
1,Cc1noc(C)c1S(=O)(=O)N(CC(=O)Nc1ccc2c(c1)OCCO2)c1ccc(C(C)C)cc1,55.8% (active)
2,COc1ccc(CC(=O)Nc2ccc(-c3nnc(-c4ccccc4)o3)cc2)cc1,18% (inactive)
3,N/C(=N\OC(=O)c1cc(-c2ccccc2)nc2ccccc12)c1ccncc1,29.8% (inactive)
4,C#CCSc1nnc(-c2sc3ccccc3c2Cl)o1,25.2% (inactive)
5,CCOc1cc2[nH]c(=O)n(CCC(=O)NCc3ccc(OC)cc3)c(=O)c2cc1OCC,-6% (inactive)
6,c1nnc2c3c4c(sc3ncn12)CCC4,1.2% (inactive)
7,Cc1cc(C)nc(SC(C)C(=O)N/N=C/c2cccs2)n1 (stereo unspecified),20.8% (inactive)
8,Cn1c(CCN2CCCCCC2)nc2cc(NC(=O)Nc3ccccc3)ccc21,-3.4% (inactive)
9,NC(=O)CSc1oc(-c2cccs2)nc1S(=O)(=O)c1ccccc1,79.2% (active)
10,O=C(NC1CCN(Cc2ccccc2)CC1)c1ccccc1F,6.3% (inactive)
11,CSc1ccccc1-c1nnc(-c2ccc(Cl)cc2)o1,-15.2% (inactive)
12,Cn1cc(S(=O)(=O)N2CCN(c3ccc(F)cc3)CC2)c(=O)n(C)c1=O,26.4% (inactive)
13,O=C(COc1ccc(Br)cc1F)NC1CCN(Cc2ccccc2)CC1,22.6% (inactive)
14,O=C(CCN1c2ccccc2Sc2ccccc21)Nc1ccccc1,80.2% (active)
15,O=C(COC(=O)c1ccccc1NC(=O)c1ccco1)Nc1ccc2c(c1)OC(F)(F)O2,57.4% (active)
16,CCCCCCC(=O)Nc1nc(C)c(-c2csc(Nc3cccc(OC)c3)n2)s1,-4.8% (inactive)
17,CCCCOCCCNC(=O)c1ccccc1OCC,48.3% (inactive)
18,CCOC(=O)c1csc(NC(=O)c2ccc(S(=O)(=O)N3CCCC3)cc2)n1,-7% (inactive)
19,Cc1noc(C)c1C(=O)N(CC(=O)NC1CCCC1)Cc1ccccc1F,-7.6% (inactive)
20,COCCOC(=O)C1=C(C)N=c2s/c(=C\c3cccs3)c(=O)n2C1c1cccs1 (stereo unspecified),45.2% (inactive)
21,CC(=O)Nn1cc2c(=O)n(C)c(=O)n(C)c2c1,-4.8% (inactive)
22,CN(C)Cc1ccccc1C1(O)c2ccccc2CSc2ccccc21 (stereo unspecified),67.5% (active)
23,CCN(CC)C(=O)CCC(=O)Nc1ccc(C(=O)OC)cc1,33.7% (inactive)
24,COc1ccccc1C(=O)N1CCNC(=O)C1CC(=O)Nc1ccc(Cl)cc1 (stereo unspecified),12.1% (inactive)

# Reference: PubChem BioAssay AID778 (Sanford-Burnham Center for Chemical Genomics, 2007)
